Hit rate of the full screen: of about 16,000 compounds, about 75 (0.5%) were called active. The list comes from a sample in which actives are over-represented; it also holds similar structures and randomly drawn compounds. Values without a mark were called inactive. No stated cut-off is given here; in the data, active means inhibition above about 30%; inactive means the rest.

Among the data in PubChem BioAssay AID2291 (The Scripps Research Institute Molecular Screening Center, 2010) are inhibition values, retold here.

Sequence of Protein phosphatase methylesterase 1 (Homo sapiens) (Q9Y570 whole entry, looked up): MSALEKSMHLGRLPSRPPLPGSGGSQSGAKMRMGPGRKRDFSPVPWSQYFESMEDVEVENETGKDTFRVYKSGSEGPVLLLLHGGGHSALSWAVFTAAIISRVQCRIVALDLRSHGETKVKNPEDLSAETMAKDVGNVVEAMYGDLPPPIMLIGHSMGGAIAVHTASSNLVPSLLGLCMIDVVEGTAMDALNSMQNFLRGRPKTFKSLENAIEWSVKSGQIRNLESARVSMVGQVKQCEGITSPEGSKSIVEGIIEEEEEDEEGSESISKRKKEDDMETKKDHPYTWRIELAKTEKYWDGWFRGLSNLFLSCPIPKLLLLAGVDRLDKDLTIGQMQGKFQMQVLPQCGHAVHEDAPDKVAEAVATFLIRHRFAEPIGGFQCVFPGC

The assay addresses Protein phosphatase methylesterase 1 (Homo sapiens) (UniProt Q9Y570). Put plainly: Maybridge compound blocking human PME-1 (AID 2291). As to conditions: recombinant PME-1, FP-Rh probe fluorescence polarization; at 9 µM; stronger effect = higher value.
For `O=C(O)CCc1cccnc1`, the inhibition was 5.03%.

With `COc1cccc(C(=O)c2sc3nsc(SCc4ccc(F)cc4)c3c2N)c1`, the inhibition was -5.96%.

`Nc1ccccc1SCc1cc([N+](=O)[O-])cc2c1OCOC2`: the inhibition is 5.44%.

With `NC(=O)c1cccc2c1OCCO2`, the inhibition is 6.89%.

Regarding `Cc1c(-c2cnc(NC(=O)c3ccccc3)s2)sc2ccc(Cl)cc12`, the inhibition was -9.03%.

As to `CC(C)(C)C(=O)OCC(N)=S`, the inhibition is -1.98%.

As for `Cc1cc2c(cn1)C(=O)c1ccccc1-2`, the inhibition is 4.96%.

In the case of `FC(F)(F)c1cccc(-n2c(-c3ccncc3)n[nH]c2=S)c1`, the inhibition is -4.3%.

As for `NC(=O)c1c(C(F)(F)F)cc(C(F)(F)F)cc1C(F)(F)F`, the inhibition is -0.0338%.

Take `OC(COc1ccc(Cl)c(Cl)c1)CN1CCC(Nc2nccc(C(F)(F)F)n2)CC1` (configuration not stated): the inhibition is -0.258%.

For `O=C(NC(=S)Nc1nc(-c2ccc(Cl)cc2)cs1)C1CC1`, the inhibition was -13.9%.

Take `CCOC(=O)CNC(=O)CCc1cc(OC)c(OC)c(OC)c1`: the inhibition is 6.62%.

Turning to `COc1ccc(NC(=O)C2CC(C)=C(C)CC2C(=O)O)c(N2CCOCC2)n1` (configuration not stated), the inhibition is 1.52%.

With `O=C(Nc1ccccc1)N1CCN(c2ncnc3sccc23)CC1`, the inhibition was 1.02%.

On to `CCOC(=O)N/N=C(\C)c1cccc(NC(C)=O)c1`, for which the inhibition is -0.548%.

Take `CSc1nc(N)nc2nc[nH]c12`: the inhibition was -1.11%.

Take `O=C(O)CSC(SCC(=O)O)c1ccc2c(c1)OCO2`: the inhibition was -0.753%.

As for `CC(=O)Nc1cccc(-n2nnc(SCC(=O)c3cc(-c4ccccc4)no3)n2)c1`, the inhibition is -46.5%.

`N#CC(C#N)=C/C=C(/Sc1nc2cc(Cl)ccc2s1)c1ccc(Cl)cc1`: the inhibition was 3.07%.

Take `S=C(SCc1ncon1)N1CCSCC1`: the inhibition is -2.3%.

On to `O=[N+]([O-])c1ccc(C2CC2(Br)Br)cc1` (configuration not stated), for which the inhibition was 0.49%.

In the case of `CCOC(=O)/C(C#N)=C/N/S(C)=N/N=C/c1ccc(N(C)C)cc1` (configuration not stated), the inhibition is 4.21%.

As for `CCCCC#Cc1cncc(C(=O)NNC(=O)Nc2ccc(Cl)cc2)c1`, the inhibition is 2.26%.

Consider `C/C(=N\NC(N)=S)c1cc2cc(Cl)ccc2o1`, for which the inhibition was -1.43%.

`O=C1CSC(=S)N1c1ccc(N2CCCCCC2)c(N2C(=O)CSC2=S)c1`: the inhibition is -4.27%.

`O=C(O)c1cnc(NCc2ccccc2)s1`: the inhibition was -5.43%.

Regarding `N#Cc1c(N)nc2c3c1NC(O)(c1ccccc1)C(C#N)C3c1cc(Cl)ccc1O2` (configuration not stated), the inhibition is -25.9%.

Consider `CCOC(=O)/C(C#N)=C/N=C(N/N=C/c1cccs1)SC`, for which the inhibition was -1.55%.

For `COc1ccc(CCN=C(C)c2cc(Cl)cc(Cl)c2O)cc1OC`, the inhibition was 0.059%.

Take `COC(=O)c1cc(S(=O)(=O)NCc2csc(-c3cccs3)n2)oc1C`: the inhibition is -1.1%.

Take `OC1(C#Cc2ccccc2)CCN(Cc2ccccc2)CC1`: the inhibition is 4.15%.

Take `O=C(O)/C=C/C(=O)Nc1ccc(NC(=O)c2ccccc2O)cc1`: the inhibition was -5.93%.

For `Oc1ccccc1C=Nc1ccc(F)cc1`, the inhibition is -4.6%.

With `O=C1CCN(Cc2ccccc2)C(=O)N1c1ccc2c(c1)CCO2`, the inhibition is 5.14%.

On to `Cn1cnc([N+](=O)[O-])c1N1CCN(C(c2ccccc2)c2ccccc2)CC1`, for which the inhibition is 0.986%.

For the compound `Cn1/c(=N\N=C2CCCCC2)sc2ccccc21`, the inhibition is 24.3%.

In the case of `CC(C)S(=O)(=O)/C(C#N)=C/c1ccccc1OC(F)(F)F`, the inhibition was 2.58%.

Regarding `OCCNC(=S)Nc1ccccc1-c1ccccc1`, the inhibition was 0.487%.

On to `CCOc1cc(-c2cccs2)nc(N)n1`, for which the inhibition was 0.0895%.

With `O=C(Oc1ccccc1N1CCCCC1)c1sc2ccccc2c1Cl`, the inhibition is -0.751%.

As to `Cc1nc2cc3c(cc2s1)OCO3`, the inhibition was -0.92%.

Turning to `Cc1nc(C(F)(F)F)ccc1C(=O)NC1CCCc2ccccc21` (configuration not stated), the inhibition was 1.46%.

Turning to `CCCCc1ccc(-n2c(-c3ccc(F)cc3)coc2=O)cc1`, the inhibition was 2.07%.

`Cc1ccc2oc(=O)n(CC/C(N)=N/OC(=O)c3ccc(C(F)(F)F)nc3C)c2c1`: the inhibition is 4.33%.

With `O=C(Cc1cccc2ccccc12)NNC(=O)Nc1ccc(Cl)cc1`, the inhibition was -12.8%.

On to `Cn1c(CN2C(=O)CSc3ccc(C(F)(F)F)cc32)nnc1SCC(=O)c1ccccc1`, for which the inhibition was 5.25%.

Consider `OC(CN1CCN(c2ccc(C(F)(F)F)cn2)CC1)c1ccc2c(c1)OCCO2` (configuration not stated), for which the inhibition is -3.57%.

In the case of `O=S(=O)(NC1Cc2ccccc2C1)c1ccc(-c2csnn2)cc1`, the inhibition was 7.03%.

Take `Cc1c(NC(=O)c2cccnc2)c(=O)n(-c2ccccc2)n1C`: the inhibition was 2.93%.

On to `O=C(NNC(=O)C1c2ccccc2Oc2ccccc21)c1cccc(F)c1`, for which the inhibition was 0.119%.

On to `O=C(NCc1cccnc1)c1cnc2ccccc2n1`, for which the inhibition is 3.18%.

With `CSC(=Nc1ccccc1C(F)(F)F)N1CCCC1`, the inhibition is -2.33%.

Consider `O=C(NNc1ccccc1C(F)(F)F)NS(=O)(=O)c1ccc(Cl)cc1`, for which the inhibition was 5.25%.

As for `Cn1c(=O)c(C#N)cn(-c2ccccc2)c1=O`, the inhibition is 2.81%.

Regarding `CCOC(=O)NN(C(=O)OCC)c1c(C)c(C)c(C)c(C)c1C`, the inhibition was -1.33%.

As to `CC(=O)Nc1cccc([N+](=O)[O-])c1`, the inhibition was 2.8%.

On to `CCOC(=O)Cc1csc(NC(NC(=O)OCC)(C(F)(F)F)C(F)(F)F)n1`, for which the inhibition was 4.35%.

`CCOC(=O)C(NC(=O)Nc1ccccc1)(Nc1ccccc1OC)C(F)(F)F` (configuration not stated): the inhibition is -0.9%.

`O=S(=O)(c1ccc2c(c1)OCCO2)N1CCN(c2ccc(C(F)(F)F)cn2)CC1`: the inhibition is 27.1%.

`NC(=O)c1ccc(-c2csnn2)cc1`: the inhibition is 4.57%.

With `COc1ccc(-c2csc(-c3cc(C)on3)n2)cc1`, the inhibition was 9.36%.

Consider `Cc1nnc(Sc2ccc([N+](=O)[O-])c(Sc3nnc(C)s3)n2)s1`, for which the inhibition is 5.33%.

As for `Fc1cccc(Cl)c1CN1CCN(c2ncnc3scc(-c4cccs4)c23)CC1`, the inhibition is -3.44%.

Regarding `CCCN(CCC)S(=O)(=O)c1ccc(C(=O)O/N=C(\C)c2ccccc2O)cc1`, the inhibition is 0.391%.

In the case of `CSc1nc2c(c(/C=C/c3ccccc3)c1C#N)CCC2`, the inhibition is 0.0789%.

For the compound `Cn1cc(Br)c(-c2cccc(NC(=O)c3ccccc3Cl)c2)n1`, the inhibition is 5.94%.

Turning to `CCCCOC(=O)c1ccc(-c2ccccn2)s1`, the inhibition was 5.14%.

In the case of `CC1(C)C=Cc2cc(-c3noc(-c4ccccc4)n3)ccc2O1`, the inhibition is -23.5%.

On to `O=c1[nH]c2ccccc2c(=O)n1CCSc1ccc(Cl)cc1`, for which the inhibition was -0.818%.

With `COc1c(Br)cc(C#N)cc1Br`, the inhibition is 7.88%.

Take `CCOC(=O)c1cc(C)nc(Sc2ccccc2NC(=O)Nc2ccc(Cl)cc2)c1C#N`: the inhibition is 25.2%.

`C/C(=N\NC(N)=S)c1csc(-c2ccccc2)n1`: the inhibition was 4.41%.

For `NC(=NC(=O)CCn1c(=O)oc2ccccc21)c1cc(Cl)cc(Cl)c1`, the inhibition is -1.92%.

As to `CCOC(=O)NC(=O)/C(=C/NCc1cccs1)C(=O)OCC`, the inhibition was 0.233%.

In the case of `O=C(O)c1onc2ccccc12`, the inhibition was -2.58%.

As for `O=S(=O)(Oc1cccc(C(F)(F)F)c1)c1cc(S(=O)(=O)c2ccccc2)cs1`, the inhibition is -3.1%.

Take `CC(=O)N1C=CC(c2c[nH]c3ccccc23)C=C1`: the inhibition was -3.18%.

For `OC(COc1ccc(F)cc1)(c1ccccc1)c1ccccc1`, the inhibition was 2.52%.

For the compound `N#Cc1cn(C2CCCCC2)c(=O)[nH]c1=O`, the inhibition was 6.75%.

In the case of `COc1ccc(/C=C(\NC(=O)c2ccccc2)C(=O)N/N=C/c2ccc3c(c2)OCO3)cc1`, the inhibition was -5.56%.

As for `N#C/C(=C\N1CCc2ccccc21)S(=O)(=O)c1ccc(C(F)(F)F)cn1`, the inhibition was 2.09%.

`O=C(c1cc(-c2cccs2)on1)N1CCCCC1`: the inhibition is -4.77%.

For `COCCOc1ccc(NC(=S)N2CCOCC2)cc1`, the inhibition was -0.885%.

With `CCOC(=O)/C(=N/Nc1ccccc1)C(C)=N`, the inhibition is 1.95%.

As to `O=C1c2ccc3c4c(ccc(c24)C(=O)N1c1ccccc1)C(=O)N(c1ccccc1)C3=O`, the inhibition is 5.87%.

For `O=S(=O)(c1ccccc1)c1cc(C(F)(F)F)cc(C(F)(F)F)c1`, the inhibition was -0.142%.

With `Cc1cc(C)n(/N=c2\sc(-c3ccccc3)cn2C2CC3C=CC2C3)c(=O)c1C#N` (configuration not stated), the inhibition was 1.38%.

On to `NC(=O)C1CCN(CC(O)CSc2ccc(F)cc2)CC1` (configuration not stated), for which the inhibition is 0.714%.

On to `CCOC(=O)c1ccc2nc(C(F)(F)F)cc(N3CCN(Cc4ccccc4)CC3)c2c1`, for which the inhibition is -1.13%.

Take `O=S(=O)(CCN1CCC(C(F)(F)F)CC1)c1ccccc1`: the inhibition was 5.79%.

With `N#Cc1c(C(F)(F)F)cc(-c2cccs2)nc1N1CCCCC1`, the inhibition was -3.16%.

As for `NC(=O)c1ccccc1OCCOc1ccccc1C(N)=O`, the inhibition is -1.29%.

With `CC(=O)Nc1ccc(C)cc1N=Cc1ccncc1`, the inhibition is 2.67%.

Regarding `O=C(Nc1ccc(OCc2ccccc2)cc1)OCC1CN(Cc2ccccc2)CCO1` (configuration not stated), the inhibition is 5.09%.

With `CC(=O)N1CCc2cc(NC(=S)Nc3ccccc3Cl)ccc21`, the inhibition was -0.615%.

Turning to `N#Cc1c(-c2cccs2)oc(-n2cccc2)c1-c1cc(Br)cs1`, the inhibition is -56.1%.

Consider `O=C(CN1C(=O)/C(=C/c2ccccc2Cl)N=C1c1ccccc1)c1ccccc1`, for which the inhibition was -14%.

Consider `CSc1nc(N)n(-c2ccccc2)n1`, for which the inhibition is 2.24%.

As to `O=C1Nc2ccccc2C12NNC(=S)NN2`, the inhibition is 65.2% (active).

Turning to `CCOC(=O)c1c(N/N=C\c2ccccc2O)n[nH]c1C`, the inhibition was 7.03%.

Take `CCCCc1c(COC)nc(-c2ccc(Cl)cc2)[nH]c1=O`: the inhibition was 2.14%.

Regarding `Clc1ccc(-c2csc(-c3cnccn3)n2)s1`, the inhibition was -1.61%.
